Data reported in PubChem BioAssay.
Calls of active or inactive are those of the source.

What was measured:
[1] = tested on: PRMT1 (protein arginine N-methyltransferase 1); experiment: small molecules binding arginine methyltransferase PRMT1 – biochemical, small-molecule microarray, 635 nm fluorescence, primary screen (AID 1088); conditions: higher = more signal;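 further: binding of Prmt1 protein to compounds spotted on small-molecule microarray slides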
[2] = growth effects on S. cerevisiae YJM789 – YJM789 clinical isolate, OD600, 24 h, basal, primary screen (AID 1089); conditions: higher = more signal, called active from +8 up or from −8 down;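 further: growth of clinical yeast isolate S. cerevisiae YJM 789 seeded 1000 cells per well; test concentration not given here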
[3] = S. pombe growth modifiers, basal conditions – strain 972, OD600, 24 h, no modulator, primary screen (AID 1090);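 further: basal condition with compound alone and no growth modifier present; test concentration not given here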; conditions: S. pombe 972 growth, higher = more signal, called active from +8 up or from −8 down
[4] = budding yeast growth modifiers under rapamycin – strain BY4716, OD600, 96 h, primary screen (AID 1091); further: test concentration not given here; conditions: S. cerevisiae BY4716 + rapamycin, higher = more signal, called active from +8 up or from −8 down
[5] = target: Torsin-1A-interacting protein 2 (Homo sapiens) (UniProt Q8NFQ8); experiment: small molecules binding lysate-expressed LULL1 – cell lysate, human LULL1 lysate, 635/667 nm fluorescence, primary screen (AID 1092); conditions: small-molecule microarray, hLULL1 lysate binding, 635 nm fluorescence; higher = more signal;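 further: probe is lysate of COS7 cells overexpressing human LULL1; score merges per-feature 667 nm fluorescence with signal-to-noise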
[6] = optical density change of DRC41 E. coli – strain DRC41, OD650, 24 h, E. coli filamentation project, primary screen (AID 1093);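 further: MC1000 strain lacking acrAB efflux and sulA so SOS filamentation is blocked; test concentration not given here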; conditions: E. coli DRC41 growth, higher = more signal, called active from +8 up or from −8 down
[7] = probe aLefty2 binding to arrayed compounds – biochemical, biotinylated probe, 635/667 nm fluorescence, primary screen (AID 1094); conditions: small-molecule microarray, higher = more signal;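 further: score merges spot fluorescence near 667 nm with spot signal-to-noise ratio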
[8] = tested on: Noggin (protein binding on small-molecule microarray); experiment: small molecules binding Noggin protein – biochemical, 635/667 nm fluorescence, primary screen (AID 1095); conditions: 635 nm fluorescence, higher = more signal;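 further: score merges 667 nm feature fluorescence with signal to noise over triplicate slides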
[9] = target: Neurogenic locus notch homolog protein 3 (Homo sapiens) (UniProt Q9UM47); experiment: small molecules binding NOTCH3 protein – biochemical, 635/667 nm fluorescence, primary screen (AID 1096); conditions: small-molecule microarray, 635 nm fluorescence, higher = more signal
[10] = probe aEGFR binding to arrayed compounds – biochemical, biotinylated probe, 635/667 nm fluorescence, primary screen (AID 1097); conditions: small-molecule microarray, higher = more signal;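 further: probe is a biotinylated anti-EGFR antibody binding compounds printed on slides; score combines fluorescence near 667 nm and signal to noise of each spot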

Sequence of Torsin-1A-interacting protein 2 (Homo sapiens) (Q8NFQ8 whole entry, looked up): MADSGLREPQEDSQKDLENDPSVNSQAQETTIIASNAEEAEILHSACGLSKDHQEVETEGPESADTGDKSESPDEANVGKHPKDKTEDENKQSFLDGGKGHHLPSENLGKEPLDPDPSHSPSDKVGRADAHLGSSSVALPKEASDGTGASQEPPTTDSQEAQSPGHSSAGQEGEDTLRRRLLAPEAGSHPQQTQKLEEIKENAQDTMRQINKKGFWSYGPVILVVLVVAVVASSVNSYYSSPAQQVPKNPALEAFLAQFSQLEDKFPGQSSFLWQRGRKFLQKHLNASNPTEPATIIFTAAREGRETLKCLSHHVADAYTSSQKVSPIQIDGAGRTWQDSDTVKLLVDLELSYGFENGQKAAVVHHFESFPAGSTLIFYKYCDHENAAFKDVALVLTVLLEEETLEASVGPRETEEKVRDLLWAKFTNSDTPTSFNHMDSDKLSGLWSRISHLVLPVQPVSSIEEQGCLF
Sequence of Neurogenic locus notch homolog protein 3 (Homo sapiens) (Q9UM47 whole entry, looked up): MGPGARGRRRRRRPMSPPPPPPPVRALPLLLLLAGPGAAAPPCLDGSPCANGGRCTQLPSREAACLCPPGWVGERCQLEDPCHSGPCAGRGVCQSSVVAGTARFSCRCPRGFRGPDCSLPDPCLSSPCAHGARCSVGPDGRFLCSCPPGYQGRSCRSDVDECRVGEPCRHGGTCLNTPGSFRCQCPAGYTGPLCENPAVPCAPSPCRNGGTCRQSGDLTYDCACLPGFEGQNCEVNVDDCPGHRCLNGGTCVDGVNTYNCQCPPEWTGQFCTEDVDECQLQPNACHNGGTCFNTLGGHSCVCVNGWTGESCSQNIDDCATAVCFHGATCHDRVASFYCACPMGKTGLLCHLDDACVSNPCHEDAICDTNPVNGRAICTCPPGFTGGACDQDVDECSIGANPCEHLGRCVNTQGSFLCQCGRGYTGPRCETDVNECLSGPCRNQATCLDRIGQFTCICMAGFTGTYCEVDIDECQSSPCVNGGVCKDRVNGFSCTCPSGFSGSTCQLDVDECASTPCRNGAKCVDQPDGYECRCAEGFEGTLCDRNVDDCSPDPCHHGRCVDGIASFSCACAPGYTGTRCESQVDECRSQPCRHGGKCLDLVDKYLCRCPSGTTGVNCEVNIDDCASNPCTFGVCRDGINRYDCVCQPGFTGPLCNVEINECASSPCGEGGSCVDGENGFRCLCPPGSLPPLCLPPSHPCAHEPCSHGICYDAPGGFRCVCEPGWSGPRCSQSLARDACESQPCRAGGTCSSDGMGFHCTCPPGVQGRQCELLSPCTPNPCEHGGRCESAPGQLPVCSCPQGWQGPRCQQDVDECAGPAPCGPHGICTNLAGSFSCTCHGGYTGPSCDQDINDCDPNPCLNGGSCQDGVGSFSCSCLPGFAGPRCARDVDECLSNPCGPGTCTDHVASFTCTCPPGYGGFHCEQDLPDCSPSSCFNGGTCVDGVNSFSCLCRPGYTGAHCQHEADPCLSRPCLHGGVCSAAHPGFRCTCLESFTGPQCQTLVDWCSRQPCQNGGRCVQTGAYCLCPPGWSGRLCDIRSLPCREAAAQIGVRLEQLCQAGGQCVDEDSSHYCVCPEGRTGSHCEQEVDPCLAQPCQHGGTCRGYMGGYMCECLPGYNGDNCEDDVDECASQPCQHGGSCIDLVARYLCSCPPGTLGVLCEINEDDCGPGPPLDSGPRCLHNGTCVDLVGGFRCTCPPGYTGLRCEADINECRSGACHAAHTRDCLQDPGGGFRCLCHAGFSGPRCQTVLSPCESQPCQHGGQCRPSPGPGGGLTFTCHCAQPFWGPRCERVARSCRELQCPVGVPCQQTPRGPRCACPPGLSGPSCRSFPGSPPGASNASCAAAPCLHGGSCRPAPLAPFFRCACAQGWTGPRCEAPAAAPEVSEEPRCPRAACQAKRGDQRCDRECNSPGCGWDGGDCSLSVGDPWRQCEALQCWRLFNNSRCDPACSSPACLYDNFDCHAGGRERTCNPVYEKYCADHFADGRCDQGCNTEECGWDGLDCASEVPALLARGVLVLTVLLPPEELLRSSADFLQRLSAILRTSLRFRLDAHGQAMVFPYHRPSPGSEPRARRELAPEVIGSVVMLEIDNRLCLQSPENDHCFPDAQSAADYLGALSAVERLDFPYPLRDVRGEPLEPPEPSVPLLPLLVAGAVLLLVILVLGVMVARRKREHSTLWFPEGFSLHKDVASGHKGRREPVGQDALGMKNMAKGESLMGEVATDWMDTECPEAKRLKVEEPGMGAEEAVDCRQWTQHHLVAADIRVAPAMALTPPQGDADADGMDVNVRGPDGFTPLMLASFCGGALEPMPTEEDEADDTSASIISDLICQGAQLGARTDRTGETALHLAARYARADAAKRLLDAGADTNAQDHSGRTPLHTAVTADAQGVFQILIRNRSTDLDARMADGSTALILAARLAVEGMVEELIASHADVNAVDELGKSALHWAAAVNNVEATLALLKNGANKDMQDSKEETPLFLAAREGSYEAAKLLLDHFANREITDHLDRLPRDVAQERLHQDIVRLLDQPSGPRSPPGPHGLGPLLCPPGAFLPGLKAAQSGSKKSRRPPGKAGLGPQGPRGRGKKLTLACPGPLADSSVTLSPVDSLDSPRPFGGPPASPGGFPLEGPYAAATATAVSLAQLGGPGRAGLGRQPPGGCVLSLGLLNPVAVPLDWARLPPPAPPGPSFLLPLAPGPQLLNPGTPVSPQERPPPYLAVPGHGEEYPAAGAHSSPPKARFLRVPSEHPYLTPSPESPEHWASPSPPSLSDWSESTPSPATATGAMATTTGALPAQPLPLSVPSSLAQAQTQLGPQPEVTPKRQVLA

| SMILES | composite z-score [1] | z-score [2] | z-score [3] | z-score [4] | composite z-score [5] | z-score [6] | composite z-score [7] | composite z-score [8] | composite z-score [9] | composite z-score [10] |
| --- | --- | --- | --- | --- | --- | --- | --- | --- | --- | --- |
| COCCOC(=O)N1C(=O)[C@@]2(c3ccccc31)[C@H](c1ccc(O)cc1)N1[C@H](c3ccccc3)[C@H](c3ccccc3)OC(=O)[C@H]1[C@@H]2C(=O)Nc1nc2ccccc2s1 | 1.31 | 1.35 (inactive) | 0.396 (inactive) | 1.75 (inactive) | 1.94 | 1.31 (inactive) | 0.201 | 0.734 | 1.09 | 0.0432 |
| CCC(CC)C(O)C1C=CC2C(=O)NC(=O)C2N1Nc1ccc(Cl)cc1Cl (stereo not given) | 1.4 | 0.446 (inactive) | -5.81 (inactive) | 1.34 (inactive) | 3.13 | -1.57 (inactive) | -0.0306 | -0.284 | 1.01 | -0.0352 |
| COCCOC(=O)N1C(=O)[C@@]2(c3cc(C#CCCO)ccc31)[C@H](C(N)=O)[C@H]1C(=O)O[C@H](c3ccccc3)[C@H](c3ccccc3)N1[C@@H]2c1ccc(O)cc1 | -0.101 | 0.0223 (inactive) | -0.0181 (inactive) | -0.535 (inactive) | 0.877 | -0.844 (inactive) | -0.159 | -0.248 | -0.589 | -0.202 |
| CC(C)NC(=O)[C@@]1(C)c2ccccc2C(=O)N(Cc2cc(C(F)(F)F)cc(C(F)(F)F)c2)[C@H]1c1ccc(CO)cc1 | 1.4 | 0.49 (inactive) | 0.155 (inactive) | -0.0902 (inactive) | 3 | -0.0192 (inactive) | -0.239 | -0.729 | -0.301 | -0.295 |
| C=CCC(OC(C)=O)[C@@H]1[C@@H](N(Cc2ccc(-c3ccccc3)cc2)C(=O)c2ccc(-c3ccccc3)cc2)c2cc(OCCCO)ccc2N1C(=O)Cc1ccc2ccccc2c1 (stereo not given in full) | 0.758 | -0.609 (inactive) | -0.214 (inactive) | 0.218 (inactive) | 0.765 | -0.763 (inactive) | -0.119 | 0.233 | 0.3 | -0.17 |
| CCOC(=O)C1=CC[C@@H](c2ccccc2)N(S(=O)(=O)c2ccc(C)cc2)[C@H]1c1ccccc1C | 0.473 | -0.602 (inactive) | 0.903 (inactive) | -0.3 (inactive) | 1.97 | -0.3 (inactive) | 0.066 | 0.72 | 0.913 | -0.0675 |
| CN1C=C(C(=O)OCCS(C)(=O)=O)C(C(=O)OCCS(C)(=O)=O)=CC(c2ccc(CO)cc2)=CC1C1CC1 (stereo not given) | 0.522 | 0.243 (inactive) | -1.34 (inactive) | 0.678 (inactive) | 1.33 | 0.108 (inactive) | -0.22 | 0.425 | 0.415 | -0.103 |
| COC(=O)[C@@]1(Cc2ccc(OC)cc2)[C@H]2c3cc(C(=O)N4CCCC4)n(Cc4ccc(C)c(F)c4F)c3C[C@H]2CN1C(=O)c1ccccc1 | 0.998 | 0.57 (inactive) | 1.48 (inactive) | 1.57 (inactive) | 3.52 | 0.107 (inactive) | 0.505 | 0.214 | 1.04 | 0.178 |
| COC(=O)[C@@]1(Cc2ccc(OC)cc2)[C@H]2c3cc(C(=O)N(C)C)n(Cc4ccc(S(C)(=O)=O)cc4)c3C[C@H]2CN1C(=O)c1ccccc1 | -0.142 | -3.22 (inactive) | -0.462 (inactive) | -0.154 (inactive) | 3.4 | 0.0416 (inactive) | -0.264 | 0.715 | 1.11 | 0.0174 |
| CN(C)CCCCCCNC(=O)[C@@H]1C[C@@H]2C(=O)N[C@@H](Cc3ccccc3)C(=O)N2[C@@H]1c1ccc(O)cc1 | 1.53 | -0.18 (inactive) | -0.899 (inactive) | 0.0891 (inactive) | 2.84 | -0.13 (inactive) | 0.195 | 1.8 | 1.09 | 0.246 |
| COc1cc2c(cc1OC)CN(C(=O)[C@@H]1[C@H]3C(=O)O[C@H](c4ccccc4)[C@H](c4ccccc4)N3[C@H](c3ccccc3OCCO)[C@@]13C(=O)Nc1ccc(C#CCCO)cc13)CC2 | 1.56 | 1.47 (inactive) | -1.3 (inactive) | 2.22 (inactive) | 3.02 | 1.15 (inactive) | -0.108 | 0.772 | 1.08 | -0.0624 |
| C=CCC(OC(C)=O)[C@@H]1[C@@H](N(Cc2ccc(-c3ccccc3)cc2)C(=O)c2cccc3ccccc23)c2cc(OCCCO)ccc2N1C(=O)c1ccc(-c2ccccc2)cc1 (stereo not given in full) | 0.245 | 0.21 (inactive) | -0.234 (inactive) | -0.438 (inactive) | 0.796 | 1.17 (inactive) | 0.0159 | 0.0623 | -0.0827 | 0.0009 |
| CCC[C@@H]1C[C@@]1(CCC)[C@@H](NS(=O)(=O)c1cccc2cccnc12)c1ccc(Cl)cc1 | 0.0685 | 0.788 (inactive) | 1.01 (inactive) | 0.478 (inactive) | 2.66 | -1.01 (inactive) | 0.0763 | -1.22 | 0.296 | -0.136 |
| C=CCC(OC(C)=O)[C@@H]1[C@@H](N(Cc2cc3ccccc3o2)C(=O)c2cccc3ccccc23)c2cc(OCCCO)ccc2N1C(=O)c1ccc(-c2ccccc2)cc1 (stereo not given in full) | -0.101 | 0.109 (inactive) | -0.847 (inactive) | 0.0344 (inactive) | 0.581 | 1.78 (inactive) | -0.0674 | 0.293 | -0.527 | 0.0969 |
| CC1CC/C=C\[C@H]2OC34C=CCN(Cc5ccccc5)C(=O)[C@H]3N(CCCO)C(=O)[C@@H]4C2C(=O)O1 (stereo not given in full) | 0.398 | -1.7 (inactive) | -1.25 (inactive) | -0.807 (inactive) | 1.97 | 0.56 (inactive) | -0.254 | -1.12 | -0.106 | -0.283 |
| CCCc1cc2c(n1Cc1cc(F)cc(F)c1)C(C)C1CN(C(=O)c3ccccc3)C(C)(C(=O)OC)C21 (stereo not given) | 0.497 | 0.149 (inactive) | 0.744 (inactive) | 0.734 (inactive) | 3.11 | -0.738 (inactive) | 1.02 | -0.266 | 1.03 | 0.249 |
| C=C[C@@H](COC(=O)OC(C)(C)C)N(Cc1ccc(OC)cc1)S(=O)(=O)c1ccc(Br)cc1 | 0.345 | -0.374 (inactive) | -0.521 (inactive) | -0.555 (inactive) | 0.269 | -0.701 (inactive) | 0.047 | 1.07 | 1.12 | -0.0088 |
| NC(=O)N1C(=O)C2C(C1=O)C1C=C(c3ccc(CO)cc3)C2C(c2cccs2)N1Cc1cccc(OC(F)(F)F)c1 (stereo not given) | -0.139 | -1.7 (inactive) | -4.45 (inactive) | 3.82 (inactive) | 1.01 | -0.528 (inactive) | 0.181 | -0.312 | -0.146 | 0.0089 |
| CN1C(=O)C2C=CC(C(O)C3CC=CCC3)N(N(c3ccccc3)c3ccccc3)C2C1=O (stereo not given) | -1.73 | 0.607 (inactive) | 1.7 (inactive) | 1.01 (inactive) | -0.0863 | -0.843 (inactive) | 0.639 | -0.264 | 0.0898 | -0.0823 |
| COCCOC(=O)N1C(=O)[C@@]2(c3cc(C#Cc4ccc(OC)cc4)ccc31)[C@H](c1ccccc1OCCO)N1[C@H](c3ccccc3)[C@H](c3ccccc3)OC(=O)[C@H]1[C@@H]2C(=O)NC[C@H](O)c1ccccc1 | 1.53 | 2.89 (inactive) | 2.09 (inactive) | 7.27 (inactive) | 2.86 | -0.0186 (inactive) | -0.0304 | 1.17 | 1.04 | -0.0267 |
| COc1cc(C(O)C2C=CC3C(=O)NC(=O)C3N2Nc2ccccn2)cc(OC)c1OC (stereo not given) | 1.06 | 0.175 (inactive) | 1.15 (inactive) | 0.42 (inactive) | 3.09 | -1.19 (inactive) | 0.0624 | 0.0228 | 0.158 | 0.0954 |
| C=CCNC(=O)[C@@H]1[C@H]2C(=O)O[C@H](c3ccccc3)[C@H](c3ccccc3)N2[C@H](c2ccccc2OCCO)[C@@]12C(=O)N(C(=O)OCCOC)c1ccccc12 | 1.54 | 2.86 (inactive) | 2.29 (inactive) | 7.26 (inactive) | 2.64 | -0.442 (inactive) | 0.0615 | 1.71 | 0.884 | -0.0381 |
| COC(=O)C(CC#Cc1ccc2c(c1)[C@]1(C(=O)N2)[C@H](C(=O)Nc2nc3ccccc3s2)[C@H]2C(=O)O[C@H](c3ccccc3)[C@H](c3ccccc3)N2[C@@H]1c1ccc(O)cc1)C(=O)OC | 1.55 | 0.424 (inactive) | 0.301 (inactive) | 0.746 (inactive) | 2.82 | -1.05 (inactive) | -0.0258 | 0.709 | 1.03 | 0.221 |
| CC(C)=CCN[C@H](CO)c1ccccc1 | -0.198 | -0.613 (inactive) | -4.99 (inactive) | -1.32 (inactive) | 0.138 | -0.291 (inactive) | -0.236 | 0.346 | -0.0083 | -0.203 |
| CCOC(=O)C[C@H]1[C@H](OC(=O)c2ccc(C(=O)c3ccccc3)cc2)[C@@H](NC(=O)c2ccccc2)c2cc(OCCCO)ccc2N1C(=O)Cc1ccc(OC)cc1 | 0.355 | 0.0572 (inactive) | -0.682 (inactive) | -0.0292 (inactive) | 0.84 | 0.0663 (inactive) | 0.0283 | 0.49 | 0.0805 | -0.142 |
| O=C1O[C@H](c2ccccc2)[C@H](c2ccccc2)N2[C@H]1[C@@H](C(=O)N1CCCCCCC1)[C@]1(C(=O)Nc3ccc(C#CCCO)cc31)[C@H]2c1ccccc1OCCO | 1.55 | 2.09 (inactive) | -13.6 (active) | 4.15 (inactive) | 5.15 | 0.689 (inactive) | 1.96 | 2.41 | 1.01 | 1.34 |
| CC1(C)C2C=C(C(O)C3C=CC4C(=O)NC(=O)C4N3Nc3ccc(Cl)cc3Cl)C[C@@H]1C2 (stereo not given in full) | 0.804 | -7.63 (inactive) | -6.77 (inactive) | 0.722 (inactive) | 1.33 | -2.98 (inactive) | 0.374 | 0.178 | 0.996 | 0.279 |
| COC(=O)C[C@H]1O[C@]2(C(=O)N(C)c3ccccc32)[C@@H](C)[C@@H]1[Si](C)(C)F | 1.54 | -2.06 (inactive) | -1.29 (inactive) | -0.922 (inactive) | 2.24 | 1.64 (inactive) | -0.168 | 1.86 | 0.59 | -0.132 |
